High-throughput results as filed in PubChem.
In the library only some 3.5% were active in any assay of this set; here they are far more common.
Anthrax LF prot = anthrax lethal factor protease inhibition; multiplex microsphere protease cleavage assay, LF; inhibition, % at 10 µM; actives 0.12% (n = 360,000); also: plate controls were buffer without enzyme for full effect and enzyme alone for no effect
Target sequence (P15917 whole entry, looked up): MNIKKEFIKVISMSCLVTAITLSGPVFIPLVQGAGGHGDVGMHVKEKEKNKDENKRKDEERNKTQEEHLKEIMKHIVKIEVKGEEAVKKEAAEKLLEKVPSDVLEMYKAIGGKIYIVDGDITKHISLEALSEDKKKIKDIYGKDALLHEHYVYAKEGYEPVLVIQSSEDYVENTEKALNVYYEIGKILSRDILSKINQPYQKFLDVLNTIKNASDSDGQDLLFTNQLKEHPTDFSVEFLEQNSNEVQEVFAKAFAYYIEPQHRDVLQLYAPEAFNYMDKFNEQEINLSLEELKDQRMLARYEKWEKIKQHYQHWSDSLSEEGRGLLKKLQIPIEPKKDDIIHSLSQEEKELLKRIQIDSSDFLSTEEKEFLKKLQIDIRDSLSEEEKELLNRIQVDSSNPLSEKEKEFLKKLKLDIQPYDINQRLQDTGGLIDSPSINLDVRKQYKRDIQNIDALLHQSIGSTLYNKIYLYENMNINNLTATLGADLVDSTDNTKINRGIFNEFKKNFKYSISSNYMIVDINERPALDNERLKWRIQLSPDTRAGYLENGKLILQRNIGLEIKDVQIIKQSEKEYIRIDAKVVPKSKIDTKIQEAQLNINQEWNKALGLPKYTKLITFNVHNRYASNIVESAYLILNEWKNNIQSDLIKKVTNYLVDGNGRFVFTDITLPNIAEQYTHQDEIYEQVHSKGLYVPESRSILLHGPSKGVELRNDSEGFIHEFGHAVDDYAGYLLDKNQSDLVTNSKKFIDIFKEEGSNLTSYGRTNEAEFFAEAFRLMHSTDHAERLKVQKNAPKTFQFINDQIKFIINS
Bead autofluor = flagged as autofluorescent in microsphere protease counterscreen. compound autofluorescence counterscreen, microsphere flow cytometry; active compounds read high. fluorescence intensity (no concentration beside the values). actives 3.1% (n = 360,000); in the data active = fluorescence intensity above about 16000; inconclusive = no clear call, values can overlap the other calls
BoNT-A LC inh2 = blocks Botulinum neurotoxin A light chain protease; multiplex microsphere protease substrate cleavage, flow cytometry; actives 0.17% (n = 360,000); inhibition, % at 10 µM; also: plate controls were buffer without enzyme for full effect and enzyme alone for no effect
BoNT F protease = BoNT F light chain protease inhibition; actives 0.22% (n = 360,000); AID 588497; inhibition, % at 10 µM; Multiplex microsphere protease cleavage assay, flow cytometry; in the data active = inhibition above about 35%, passing the limit was not always enough; inconclusive = no clear call, values can overlap the other calls; also: plate controls were buffer without enzyme for full effect and enzyme alone for no effect
BH1578 lux ind = induces V. cholerae light production without autoinducers. V. cholerae BH1578 lux reporter, luminescence, 6 h. activation, % at 18.7 µM. actives 0.16% (n = 350,000); in the data active = activation mostly above about 9.7%, no sharp cut-off; inconclusive = no clear call, values can overlap the other calls; inactive = mostly below about 3.7%
Numbers without * were called inactive; i = inactive; ? = inconclusive; · = not tested or not shown. Rule as the data show it, unless noted: active = inhibition above about 30%; inconclusive = no clear call, values can overlap the other calls; inactive = below that.

SMILES | Anthrax LF prot | Bead autofluor | BoNT-A LC inh2 | BoNT F protease | BH1578 lux ind
CC1=NN(C(=O)c2ccc(Cn3cc([N+](=O)[O-])cn3)cc2)C(O)(C(F)(F)F)C1 (configuration not stated) | 1 | 2521 | 0 | -1 | 0
O=C(Nc1ccc(Cl)c(Cl)c1)c1csc(-c2ccccc2)n1 | -3 | 16273* | 0 | -3 | 1
O=C(c1cc2cc(Cl)ccc2oc1=O)N1CCN(c2ccccn2)CC1 | 0 | 4351 | -7 | -21 | i
Cc1cc(N(C)C(=O)c2ccc3c(c2)S(=O)(=O)c2cc(Cl)ccc2C3=O)c(C(F)(F)F)o1 | 2 | 3990 | -1 | 1 | i
CC(=O)Nc1cc(-c2ccccc2)cn2c(-c3ccc(F)cc3)cnc12 | -9 | 3794 | 0 | 1 | 0
CN(C)S(=O)(=O)c1ccc(C(=O)NCCOc2ccccc2)cc1 | -1 | 3917 | 0 | 2 | i
O=C(c1cc(-c2ccc3c(c2)OCO3)on1)N1CCOCC1 | -1 | 23477* | ? | -2 | i
OCC[C@@H]1C[C@H](O)[C@@H](O)[C@@]2(CCCCO2)O1 | -7 | 3121 | 0 | -2 | i
O=S(=O)(c1ccc(Cl)cc1)N1CCN(c2ncnc3sccc23)CC1 | -6 | 7785 | 0 | 1 | 3
CC(=O)N1CCc2cc(S(=O)(=O)NC(CC(C)C)C(=O)N3CCn4c3nc3ccccc34)ccc21 (configuration not stated) | 1 | 21252* | 1 | -2 | 2
O=c1c2ccccc2nnn1Cc1ccc(Br)cc1 | 3 | 4408 | -1 | -2 | 0
Cn1cc(/C=N\O)nc2c(=O)n(-c3ccccc3)c(=O)nc1-2 | 0 | 4254 | 0 | -4 | i
Cc1ccc(-c2ccc(=O)n(CC(=O)Nc3cccc(C(=O)N4CCN(C)CC4)c3)n2)cc1 | -9 | 19402* | ? | 2 | 3
COC(=O)Nc1sc2c(c1C(=O)NCc1ccco1)CCC2 | -2 | 20826* | ? | 1 | 2
O=C(NC1CCCC1)c1csc2c1CCCC2 | -2 | 19286* | 5 | 6 | i
O=C(CSCCO)Nc1ccccc1 | -2 | 9041 | 0 | 3 | i
Cc1ccccc1Cc1c(C)nc2nc(SCC(=O)NCc3ccco3)nn2c1C | -9 | 9154 | 2 | 8 | 0
N#Cc1nc(-c2ccccc2F)oc1NCc1ccccc1 | 3 | 5810 | -1 | -10 | 0
CCCCNC(=O)Nc1ccc2c(c1)N(C)C(=O)c1ccccc1S2 | -4 | 3491 | -3 | -16 | -6
Cc1ccc(C)c(N2C(=O)c3cc(N4CCOCC4)c([N+](=O)[O-])cc3C2=O)c1 | -2 | 2893 | -2 | -11 | 0
O=C(NC1CCCC1)C1c2ccccc2OCC(=O)N1CCCN1CCOCC1 (configuration not stated) | 5 | 4419 | -2 | -7 | ·
CS(=O)(=O)N(CC(=O)N1CCN(c2ccc(F)cc2)CC1)c1ccc(F)c(Cl)c1 | -4 | 24225* | ? | -4 | i
CC(C)CC(N)c1csc(Nc2ccc(C(F)(F)F)cn2)n1 (configuration not stated) | -1 | 3961 | 0 | -17 | -1
CCOc1c(C)cnc2c1c(=O)n(Cc1cccc(Cl)c1)c(=O)n2C | 3 | 5518 | -1 | -3 | 0
CC1=NN(c2ccccc2)C(=O)/C1=C/c1cccs1 | -3 | 2428 | 0 | 3 | 0
SMILES | Anthrax LF prot | Bead autofluor | BoNT-A LC inh2 | BoNT F protease | BH1578 lux ind
CCc1ccc(C2=CC(c3cc(Br)ccc3F)n3ncnc3N2)cc1 (configuration not stated) | 0 | 8197 | 0 | -1 | 2
Fc1ccc(CN2CCCCCC2)c(F)c1 | -1 | 22437* | 1 | 3 | -2
Cc1ccc(C)c(-n2c(SCC(=O)NC(C(=O)O)C(C)C)nnc2-c2cccc(Cl)c2)c1 (configuration not stated) | -1 | 4626 | 0 | -2 | 0
Cc1nn(Cc2ccccc2)c2c1C(c1cccnc1)C(C#N)=C(N)O2 (configuration not stated) | -2 | 2402 | 1 | 12 | ·
COC(=O)c1ccc(OC(=O)CN2C(=O)c3ccccc3C2=O)cc1 | 38* | 3709 | -6 | ? | -1
CC(OC(=O)/C=C/c1cccs1)C(=O)Nc1ccc(C(N)=O)cc1 (configuration not stated) | 0 | 8496 | -2 | -4 | i
Cc1ccc(/C=N/n2c(-c3ccncc3)n[nH]c2=S)o1 | 0 | 2354 | -1 | 1 | 0
COc1cc2c(C(=O)N3CCN(c4cccc(Cl)c4)CC3)cn(CC(C)C)c(=O)c2cc1OC | 7 | 4262 | 3 | 38* | -1
Cc1ccc(S(=O)(=O)C2(C(=O)N3CCCCCC3)CC2)cc1 | -4 | 16721* | ? | -4 | -2
COc1cccc(Nc2cc(C)nc3ccccc23)c1 | 1 | 20171* | ? | 0 | 3
Nc1ccccc1C(=O)NNc1ncc(C(F)(F)F)cc1Cl | -1 | 22928* | ? | -4 | i
COCCCNC(=O)Cn1cc(C(C)=O)c2ccccc21 | -1 | 20880* | -3 | -5 | 0
CCCCn1c(NCc2cccs2)nc2ccccc21 | -2 | 4608 | -2 | -7 | -1
O=C(Cc1ccccc1F)NNC(=O)c1ccncc1 | -6 | 4742 | -2 | -10 | 2
Nc1nc(N)nc(-c2ccccc2)n1 | 0 | 3065 | 0 | 6 | i
O=C1C(Cl)=C(NCCCN2CCOCC2)C(=O)N1CCc1ccccc1 | -9 | 22919* | 0 | -2 | i
O=C(Oc1ccc(-c2ccccc2)cc1)N1CCOCC1 | 0 | 21166* | ? | -2 | i
O=C(C1=C(O)C(=O)N(CCN2CCOCC2)C1c1cccnc1)c1cc2ccccc2o1 (configuration not stated) | -3 | 19706* | -1 | -4 | i
Cc1c(Br)ccc(NC(=O)CCN2C(=O)C3C4CCC(C4)C3C2=O)c1C (configuration not stated) | -5 | 23010* | ? | -1 | i
COC(=O)c1cc(NC2c3ncccc3C(=O)N2Cc2ccccc2)cc(C(=O)OC)c1 (configuration not stated) | 2 | 16375* | 1 | -2 | 0
Cc1sc2c(c1C)C(c1ccc(C(C)(C)C)cc1)=NCC(=O)N2CC(=O)Nc1nccs1 | -2 | 22414* | -1 | -3 | 3
COc1cccc(-c2nc(CS(=O)(=O)CC(=O)NCCC(C)C)c(C)o2)c1 | -7 | 6128 | 0 | -2 | 0
CNc1ncc(Cc2ccccc2)s1 | -3 | 10547 | -1 | -11 | -1
O=CN(Cc1nc2ccccc2[nH]1)c1ccc(C(=O)O)cc1 | 2 | 3932 | 0 | 0 | 3
COC(=O)c1ccc(CN(C)S(=O)(=O)c2cccs2)cc1 | 0 | 6264 | 0 | 5 | i
SMILES | Anthrax LF prot | Bead autofluor | BoNT-A LC inh2 | BoNT F protease | BH1578 lux ind
COc1cc(NC(=O)CSc2nnc3n2C(C)(C)Cc2ccccc2-3)cc(OC)c1 | 0 | 16774* | -1 | -4 | i
COc1ccc(NC(=O)c2cccnc2N2CCCCC2)cc1 | -2 | 2444 | 0 | 2 | -2
O=C(Nc1nc(-c2ccccn2)cs1)c1cc2ccccc2o1 | -1 | 3935 | 3 | 3 | 0
COc1ccc(C2=NOC(C(=O)NC3CCCCC3)C2)cc1OC (configuration not stated) | -2 | 23218* | 0 | 3 | -2
CCOC(=O)N1CCN(C(=O)c2ccccc2N(C)S(C)(=O)=O)CC1 | -4 | 16798* | -2 | -4 | i
Cc1nn(CCC(=O)NNC(=S)Nc2cccc(Cl)c2)c(C)c1[N+](=O)[O-] | 3 | 20563* | -2 | -5 | i
